# Source: PubChem BioAssay (NCATS)
# Inconclusive results are not listed. Where a call stands in place of a potency, no number is given. A number with no mark means an inactive call. Calls of active or inactive are those of the source. The call rests on the fitted dose curve.
# Assay: Cytotoxicity counterscreen for inhibitors of SARS-CoV-2 cell entry (AID 1645845); further: nearly all actives have a fitted effect of over 50% in size
# Settings: cell viability (SARS-CoV-2 entry assay cells); series mostly up to 57.1 µM
# Summary of the method: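 After a 15 min room-temperature ATPLite 1step step, luminescence reflected ATP remaining in HEK293-ACE2 cells exposed to compound for 1 h plus 48 h at 37 C, with percent activity set by cell and no-cell controls.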
# Potency means the concentration at half of the fitted maximal effect.
SMILES,Potency,"activity change, negative = cytotoxicity"
Cc1[nH]nc(C(F)(F)F)c1Cc1sc2c(c1C(=O)N1C[C@](C)(O)CO1)c(=O)n(C)c(=O)n2C(C)C,inactive,
Cc1nn(C)c(COc2ccc(N3CCN(S(=O)(=O)N(C)C)CC3)cc2)c1-c1cccc2c(CCCOc3cccc4ccccc34)c(C(=O)O)n(CCN3CCOCC3)c12,inactive,
Cc1nnc(C(C)C)n1C1CC2CCC(C1)N2CCC(NC(=O)C1CCC(F)(F)CC1)c1ccccc1 (centres undefined),inactive,
O=C1S/C(=C\c2ccc(OCc3cccc(B(O)O)c3)cc2)C(=O)N1Cc1ccc(F)cc1,inactive,
NC1CCCN(c2c(/C=C3\SC(=O)NC3=O)cccc2-c2ccccc2)C1 (centres undefined),inactive,
NCC(=O)Nc1cncc(-c2nn3c(=O)cc(N4CCNCC4)nc3s2)c1,inactive,
O=C(/C=C\n1cnc(-c2cc(C(F)(F)F)cc(C(F)(F)F)c2)n1)NNc1ccccn1,2.51 µM (active),
O=C(O)CNC(=O)c1ncc(-c2cccc(Cl)c2)cc1O,inactive,
CC1(C)CN(C(=O)c2ccc(-c3cccc4nc(NC(=O)C5CC5)nn34)cc2)C1,inactive,
Cc1ccc(-c2ccc3ncc4c(c3n2)n(C2CCN(C(=O)[C@H](C)O)CC2)c(=O)n4C)cn1,inactive,
COc1cc2ncnc(Nc3cccc(Cl)c3F)c2cc1OC(=O)N1CCN(C)C[C@H]1C,inactive,
Cc1c(Cl)cccc1S(=O)(=O)Nc1nc(CCN2CCOCC2=O)cs1,inactive,
Cn1c(-c2ccccc2C(F)(F)F)nnc1C12CCC(c3noc(C4CC(F)(F)C4)n3)(CC1)CC2,inactive,
CC(=O)[C@]1(N)Cc2c(O)c3c(c(O)c2[C@@H](O[C@H]2C[C@H](O)[C@H](O)CO2)C1)C(=O)c1ccccc1C3=O,inactive,
Nc1nccc(-c2c(-c3ccc(F)cc3)ncn2C2CCCCC2)n1,inactive,
NC[C@H]1O[C@H](O[C@H]2[C@H](O)[C@@H](O[C@H]3O[C@H](CO)[C@@H](O)[C@H](N)[C@H]3O)[C@H](N)C[C@@H]2N)[C@H](N)C[C@@H]1O,inactive,
CC1(C)SCCN(S(=O)(=O)c2ccc(OCC#CCO)cc2)[C@H]1C(=O)NO,inactive,
CC(=O)Nc1ccc(C(=O)NC(C)(C)C)cc1,inactive,
O=c1ncccn1[C@@H]1O[C@H](CO)[C@@H](O)[C@H]1O,inactive,
Cc1cc(-c2cnn3c(NCC4CC(C)(O)C4)cc(Oc4cccnc4)nc23)ccc1C(=O)NC1CC1 (centres undefined),,4.49% [at 5.25 µM]

SMILES,Potency,"activity change, negative = cytotoxicity"
O=c1ccn([C@@H]2O[C@H](CO)[C@@H](O)[C@H]2O)c(=O)[nH]1,inactive,
Cc1ccc(NS(=O)(=O)c2ccc3c(c2)C2C=CCC2C(c2ccc(C(=O)O)cc2)N3)cc1C (centres undefined),inactive,
C#Cc1cccc(Nc2ncnc3cc4c(cc23)OCCOCCOCCO4)c1,inactive,
CCN1CCN(Cc2ccc(NC(=O)c3ccc(C)c(NC(=O)c4cncc(-c5cccs5)c4)c3)cc2C(F)(F)F)CC1,31.6 µM (active),
CCN(c1cc(-c2ccc(CN3CCOCC3)cc2)cc(C(=O)NCc2c(C)cc(C)[nH]c2=O)c1C)C1CCOCC1,inactive,
O=C(NC[C@H](O)CN1CCc2ccccc2C1)c1ccnc(NC2CCC2)c1,inactive,
Cc1cc(O)c(-c2ccc([C@@H](C)CN)cc2)c2c1[nH]c(=O)c1sccc12,inactive,
Nc1nc(F)nc2c1ncn2[C@@H]1O[C@H](COP(=O)(O)O)[C@@H](O)[C@@H]1O,inactive,
CC[C@H](Nc1ncnc2nc[nH]c12)c1oc2ccccc2c(=O)c1-c1cccc(F)c1,inactive,
CN(C)C1CCN(C(=O)c2ccc(NC(=O)Nc3ccc(-c4nc(N5CCOCC5)nc(N5CCOCC5)n4)cc3)cc2)CC1,1.12 µM (active),
CC#Cc1cncc(-c2ccc3c(c2)[C@@]2(N=C(C)C(N)=N2)C2(CCC(OC)CC2)C3)c1 (some centres undefined),inactive,
CC(C)(O)C1CCC(Nc2ccc3ncc(-c4cccc(C(F)(F)F)c4)n3n2)CC1 (centres undefined),inactive,
C[C@@H](Oc1cc(C(=O)Nc2ccc(C(=O)N3CCN(C)CC3)cc2)nnc1N)c1c(Cl)ccc(F)c1Cl,28.2 µM (active),
CC(C)S(=O)(=O)c1ccc2nccc(Nc3ccc4scnc4c3)c2c1,inactive,
COC[C@@H](c1ccc(C(F)(F)F)cc1)N1CCN(C2(C)CCN(C(=O)c3c(C)ncnc3C)CC2)C[C@@H]1C,inactive,
CCCCOC(=O)NS(=O)(=O)c1sc(CC(C)C)cc1-c1ccc(Cn2ccnc2)cc1,inactive,
CN(C)CCNC(=O)COc1c2cccc1Cc1cccc(c1OCC(=O)NCCN(C)C)Cc1cccc(c1OCC(=O)NCCN(C)C)Cc1cccc(c1OCC(=O)NCCN(C)C)C2,,-11.8% [at 11.3 µM]
O=C(Nc1ccc2c(c1)CCN(Cc1ncn[nH]1)C2)c1ccccc1-c1ccc(C(F)(F)F)cc1,inactive,
COc1cccc(OCCCN)c1-c1cc(Nc2cnc(C#N)cn2)n[nH]1,inactive,
